Test results reported in PubChem BioAssay (NCATS).
Inconclusive results are not listed. Where a call stands in place of a potency, no number is given. Unmarked numbers belong to inactive results. Calls of active or inactive are those of the source. Calls follow the shape of the dose curve; as a rule, active = well fitted curve in the direction sought with a large enough effect; inconclusive = small, poorly fitted or top-dose-only effect, or another doubt; inactive = no such curve, though single readings can be large; an effect the other way counts as inactive or inconclusive.

Legend:
[1] = target: Rap guanine nucleotide exchange factor 3 (Homo sapiens) (UniProt O95398); test: Confirmatory qHTS for agonist of cAMP-regulated guanine nucleotide exchange factor 3 (EPAC1) (AID 1645881);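 also: EPAC1 catalysed release of BODIPY-GDP from Rap1B seen as fluorescence loss; nearly all actives have a fitted effect of over 75% in size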
[2] = target: Rap guanine nucleotide exchange factor 4 (Homo sapiens) (UniProt Q8WZA2); test: Confirmatory qHTS for agonist of cAMP-regulated guanine nucleotide exchange factor 4 (EPAC2) (AID 1645884);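 also: nucleotide exchange releases bodipy-GDP from Rap1 and this lowers its fluorescence; nearly all actives have a fitted effect of over 65% in size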
[3] = target: Rap guanine nucleotide exchange factor 4 (Homo sapiens) (UniProt Q8WZA2); test: Confirmatory qHTS for antagonist of cAMP-regulated guanine nucleotide exchange factor 4 (EPAC2) (AID 1645885); also: nearly all actives have a fitted effect of over 25% in size; also: potency is read from the fitted curve at half-maximal effect
[4] = target: Rap guanine nucleotide exchange factor 3 (Homo sapiens) (UniProt O95398); test: Counterscreen qHTS for antagonist of cAMP-regulated guanine nucleotide exchange factor 3 (EPAC1) (AID 1645888);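 also: fluorescence loss as bound BODIPY-GDP is released from Rap1B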
Outline: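 Rap1B–BODIPY-GDP (250 nM) with 50 uM GDP; compounds pin-transferred to 9.74 nM–152 uM final (activator) or from 7.32 nM upwards (inhibitor). Fluorescence Ex/Em 480/540 nm read at 5 and 30 min, then after adding cAMP or buffer, at room temperature.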

Rap guanine nucleotide exchange factor 3 (Homo sapiens), sequence (O95398 whole entry, looked up): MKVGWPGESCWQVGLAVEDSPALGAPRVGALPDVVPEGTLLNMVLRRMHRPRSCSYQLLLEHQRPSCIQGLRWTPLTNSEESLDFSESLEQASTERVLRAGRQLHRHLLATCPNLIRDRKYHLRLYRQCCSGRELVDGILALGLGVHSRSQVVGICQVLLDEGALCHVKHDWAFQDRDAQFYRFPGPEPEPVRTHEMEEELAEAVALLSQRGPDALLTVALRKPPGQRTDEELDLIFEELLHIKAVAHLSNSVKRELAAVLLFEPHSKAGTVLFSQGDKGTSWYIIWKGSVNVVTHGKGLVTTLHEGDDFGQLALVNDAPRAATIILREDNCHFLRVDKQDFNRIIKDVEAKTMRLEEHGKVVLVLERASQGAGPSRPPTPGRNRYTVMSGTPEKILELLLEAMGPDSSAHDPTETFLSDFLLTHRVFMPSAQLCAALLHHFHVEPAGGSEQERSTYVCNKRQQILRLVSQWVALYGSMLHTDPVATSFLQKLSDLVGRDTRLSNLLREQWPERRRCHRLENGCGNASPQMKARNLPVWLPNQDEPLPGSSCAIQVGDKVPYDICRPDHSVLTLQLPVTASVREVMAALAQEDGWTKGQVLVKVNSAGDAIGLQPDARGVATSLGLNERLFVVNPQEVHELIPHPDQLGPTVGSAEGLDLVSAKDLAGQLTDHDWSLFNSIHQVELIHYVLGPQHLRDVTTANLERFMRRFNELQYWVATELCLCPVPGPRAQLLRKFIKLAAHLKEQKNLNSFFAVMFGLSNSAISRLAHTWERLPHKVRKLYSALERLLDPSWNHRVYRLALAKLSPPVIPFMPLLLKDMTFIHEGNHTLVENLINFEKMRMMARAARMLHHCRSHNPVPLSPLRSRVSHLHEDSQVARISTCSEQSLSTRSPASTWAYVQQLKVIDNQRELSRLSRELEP
Rap guanine nucleotide exchange factor 4 (Homo sapiens), sequence (Q8WZA2 whole entry, looked up): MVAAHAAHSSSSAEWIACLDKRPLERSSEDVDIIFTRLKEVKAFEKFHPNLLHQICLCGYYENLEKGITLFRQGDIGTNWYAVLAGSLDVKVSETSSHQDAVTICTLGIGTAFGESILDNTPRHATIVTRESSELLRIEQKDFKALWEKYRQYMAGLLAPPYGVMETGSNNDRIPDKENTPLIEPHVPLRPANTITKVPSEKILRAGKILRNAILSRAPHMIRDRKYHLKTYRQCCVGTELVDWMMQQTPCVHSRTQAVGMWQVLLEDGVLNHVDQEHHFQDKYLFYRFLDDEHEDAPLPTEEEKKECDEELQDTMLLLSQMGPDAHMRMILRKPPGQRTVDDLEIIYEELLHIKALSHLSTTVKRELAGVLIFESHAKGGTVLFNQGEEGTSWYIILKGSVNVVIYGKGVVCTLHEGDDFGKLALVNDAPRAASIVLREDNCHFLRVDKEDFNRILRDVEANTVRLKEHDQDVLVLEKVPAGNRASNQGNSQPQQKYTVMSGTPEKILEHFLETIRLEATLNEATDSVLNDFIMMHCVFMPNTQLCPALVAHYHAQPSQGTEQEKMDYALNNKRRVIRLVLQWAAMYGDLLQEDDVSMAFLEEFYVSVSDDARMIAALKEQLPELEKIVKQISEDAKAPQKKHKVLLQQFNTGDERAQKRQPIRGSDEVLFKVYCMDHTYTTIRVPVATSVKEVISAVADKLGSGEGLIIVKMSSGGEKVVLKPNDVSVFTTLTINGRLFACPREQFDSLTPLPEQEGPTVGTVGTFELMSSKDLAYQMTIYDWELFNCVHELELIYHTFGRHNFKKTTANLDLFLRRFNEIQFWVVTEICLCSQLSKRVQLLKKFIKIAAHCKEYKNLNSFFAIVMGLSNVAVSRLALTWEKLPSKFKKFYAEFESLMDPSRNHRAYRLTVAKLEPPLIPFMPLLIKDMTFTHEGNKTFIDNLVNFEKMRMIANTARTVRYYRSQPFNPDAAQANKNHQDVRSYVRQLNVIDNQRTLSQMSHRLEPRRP

Row | Structure (SMILES) | Potency [1] | Potency [2] | Potency [3] | Potency [4] | activation [2] | activity change, negative = inhibition [4] | outcome [3]
1 | C[C@@]12C(=O)Nc3cc(F)ccc3C(=O)N1[C@H]1c3cc(Br)ccc3OC[C@@H]1[C@@H]2c1ccccc1 | inactive | inactive | inactive | inactive | – | – | –
2 | CCOC(=O)c1cnc2ccc(C(=O)OC)cc2c1Nc1ccccc1CC | inactive | inactive | inactive | inactive | – | – | –
3 | COc1cc(/C=C2\SC(=S)N(CCCCC(=O)O)C2=O)ccc1OS(=O)(=O)c1ccc(C)cc1 | inactive | – | inactive | – | -4.35% [at 17.1 µM, percent relative to cAMP agonist control] | -18.6% [at 30.8 µM] | –
4 | O=C(O)c1ccc(N/N=C/c2ccc(-c3ccccc3Cl)o2)cc1 | inactive | – | inactive | – | 7.2% [at 17.1 µM, percent relative to cAMP agonist control] | 1.4% [at 30.8 µM] | –
5 | COc1ccccc1Nc1cc2cc(Br)ccc2c(=O)[nH]1 | inactive | inactive | inactive | inactive | – | – | –
6 | Cc1cc(N2CCOCC2)ccc1/C=C1/SC(=O)NC1=O | inactive | inactive | inactive | inactive | – | – | –
7 | CCOC(=O)C1CCN(c2c(C(=O)c3ccc(C)cc3)cnc3ccc(F)cc23)CC1 | inactive | inactive | inactive | inactive | – | – | –
8 | Cc1ccc(C)c(OC(C)C(=O)Nc2ccc(S(=O)(=O)Nc3nccs3)cc2)c1 (stereo not given) | inactive | inactive | 33.8 µM (active) | inactive | – | – | –
9 | COc1ccc(NC(=O)CSc2nc(O)cc(=O)n2-c2ccc(OC)cc2)cc1 | inactive | inactive | inactive | inactive | – | – | –
10 | COc1cc(OC)c(NC(=O)CN(C)S(=O)(=O)c2ccc(-c3ccc(=O)[nH]n3)s2)cc1Cl | inactive | inactive | inactive | inactive | – | – | –
11 | Cc1ccc(Nc2nnc(-c3ccc(C)c(S(N)(=O)=O)c3)c3ccccc23)cc1 | inactive | inactive | – | inactive | – | – | inactive [at 12.7 µM]
12 | O=S(=O)(NCC(c1cccnc1)N1CCN(c2ccccc2F)CC1)c1cccs1 (stereo not given) | inactive | – | inactive | – | 0% [at 17.1 µM, percent relative to cAMP agonist control] | -13.6% [at 30.8 µM] | –
13 | O=C(O)c1ccc(-c2nc(-c3ccc(Cl)cc3Cl)cs2)cc1 | inactive | – | inactive | – | 10.1% [at 17.1 µM, percent relative to cAMP agonist control] | -4.87% [at 30.8 µM] | –
14 | C=CCc1ccccc1OCCSc1nc(-c2ccccc2F)nc2cc(=O)[nH]n12 | inactive | inactive | inactive | inactive | – | – | –
15 | CN(C)c1ccc(-c2[nH][nH]c(=O)c2NC(=O)c2ccccn2)cc1 | inactive | inactive | inactive | inactive | – | – | –
16 | O=C(CSc1nc2ccc(Cl)cc2[nH]1)N1CCN(C(=O)c2ccco2)CC1 | inactive | inactive | inactive | inactive | – | – | –
17 | COc1cc(NC(=O)c2cc3nc(-c4ccccc4)cc(-c4ccccc4)n3n2)cc(OC)c1OC | inactive | inactive | inactive | inactive | – | – | –
18 | Cc1nnc(SCC(=O)NCc2ccccc2F)c2nn(-c3ccc(Cl)cc3)c(C)c12 | inactive | inactive | inactive | inactive | – | – | –

Row | Structure (SMILES) | Potency [1] | Potency [2] | Potency [3] | Potency [4] | activation [2] | activity change, negative = inhibition [4] | outcome [3]
19 | O=C(COc1ccccc1-c1ccccc1)NCc1ccco1 | inactive | inactive | – | inactive | – | – | inactive [at 12.7 µM]
20 | O=C1c2ccccc2C(=O)C12OC2c1cccc2ccccc12 (stereo not given) | inactive | inactive | inactive | inactive | – | – | –
21 | NC(=O)C1CCN(C(=O)c2ccc3c(=O)n(Cc4cccc(Br)c4)c(=S)[nH]c3c2)CC1 | inactive | – | inactive | – | 7.22% [at 17.1 µM, percent relative to cAMP agonist control] | -4.35% [at 30.8 µM] | –
22 | CC(=O)N1N=C(c2ccc(Cl)cc2)CC1c1ccc([N+](=O)[O-])cc1 (stereo not given) | inactive | – | inactive | – | 7.36% [at 17.1 µM, percent relative to cAMP agonist control] | 2.9% [at 30.8 µM] | –
23 | Cc1ccc(C)c(-c2ccc(=O)n(Cc3c(F)cccc3Cl)n2)c1 | inactive | inactive | inactive | inactive | – | – | –
24 | CCc1nc(Oc2cccc(F)c2)c2oc3ccccc3c2n1 | inactive | inactive | inactive | inactive | – | – | –
25 | COc1ccc(OC)c(NC(=O)C(C)Oc2ccc(Br)cc2)c1 (stereo not given) | inactive | inactive | inactive | inactive | – | – | –
26 | COc1cccc(C(=O)Nc2cccc(C(=O)OCc3cc(=O)n4c(C)csc4n3)c2)c1 | inactive | inactive | inactive | inactive | – | – | –
27 | O=C(c1ccc(Br)cc1)C(CN1CCOCC1)c1ccccc1 (stereo not given) | inactive | – | inactive | – | 8.74% [at 17.1 µM, percent relative to cAMP agonist control] | 16% [at 30.8 µM] | –
28 | NC(=O)c1c(NC(=O)CN2CCN(S(=O)(=O)c3ccccc3)CC2)sc2c1CCC2 | inactive | inactive | inactive | inactive | – | – | –
29 | CN(c1ccccc1)c1ccc(/C=C(/CCC(=O)O)c2nc3ccccc3s2)cc1[N+](=O)[O-] | inactive | inactive | inactive | inactive | – | – | –
30 | Cc1ccc(NC(=O)c2sc3nc(-c4ccncc4)ccc3c2N)cc1 | inactive | inactive | inactive | inactive | – | – | –
31 | O=c1[nH][nH]c(-c2ccccc2O)c1C(C[N+](=O)[O-])c1ccc(Br)cc1 (stereo not given) | inactive | inactive | inactive | inactive | – | – | –
32 | CCCC(=O)OC1CC(C)N(C(=O)c2ccccc2)c2ccc(C)cc21 (stereo not given) | inactive | – | 3.38 µM (active) | – | -2.84% [at 17.1 µM, percent relative to cAMP agonist control] | -2.85% [at 30.8 µM] | –
33 | CC1=Nc2ccccc2N=C(NC(=O)/C=C/C(=O)O)C1c1ccccc1 (stereo not given) | inactive | inactive | 0.0675 µM (active) | inactive | – | – | –
34 | Cc1ccc(SC/C(O)=C(\C#N)c2nc3ccccc3s2)cc1 | inactive | inactive | inactive | inactive | – | – | –
35 | CC1=NN(c2ccccc2)C(=O)C1C(=O)c1cc([N+](=O)[O-])cc([N+](=O)[O-])c1 (stereo not given) | inactive | inactive | inactive | inactive | – | – | –
